Test results reported in PubChem BioAssay (NCATS).
Results filed as inconclusive are left out. Where a call stands in place of a potency, no number is given. The source made the active and inactive calls. Calls follow the shape of the dose curve; as a rule, active = well fitted inhibition curve with a large enough effect; inconclusive = small, poorly fitted or top-dose-only effect; inactive = flat fitted curve, though single readings scatter.

Legend:
Test in all cases: qHTS profiling for inhibitors of Plasmodium falciparum proliferation (AID 504749); also: nearly all actives have a fitted effect of over 60% in size
Conditions in all cases: P. falciparum in erythrocytes, SYBR Green DNA, 72 h; series mostly up to 28.7 µM
CP201 = system: CP201
Procedure, shortened: (§1)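 Each compound contacts P. falciparum-infected red blood cells for 72 h at 37 C; lysis buffer (Tris, EDTA, saponin, Triton X, SYBR Green I) is added and fluorescence measured next morning; values normalized to controls.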

CP211 = system: CP211
Procedure, shortened: as §1

CP215 = system: CP215
Procedure, shortened: as §1

CP217 = system: CP217
Procedure, shortened: as §1

CP237 = system: CP237
Procedure, shortened: as §1

CP238 = system: CP238
Procedure, shortened: as §1

CP247 = system: CP247
Procedure, shortened: as §1

CP250 = system: CP250
Procedure, shortened: as §1

CP252 = system: CP252
Procedure, shortened: as §1

CP203 = system: CP203
Procedure, shortened: as §1
Potency is read from the fitted curve at half-maximal effect.

SMILES | Potency (CP201) | Potency (CP211) | Potency (CP215) | Potency (CP217) | Potency (CP237) | Potency (CP238) | Potency (CP247) | Potency (CP250) | Potency (CP252) | Potency (CP203)
c1ccc2c(c1)Sc1ccccc1N2CCN1CCCC1 | 13.5 µM (active) | 13.5 µM (active) | 12 µM (active) | 7.08 µM (active) | 5.01 µM (active) | 11.2 µM (active) | 7.08 µM (active) | 11.2 µM (active) | 11.2 µM (active) | –
CS(=O)(=O)c1ccc([C@@H](O)[C@@H](COC(=O)CN)NC(=O)C(Cl)Cl)cc1 | – | – | – | – | – | – | inactive | inactive | – | –
CC[C@H]1OC(=O)[C@H](C)[C@@H](O[C@H]2C[C@@](C)(OC)[C@@H](O)[C@H](C)O2)[C@H](C)[C@@H](O[C@@H]2O[C@H](C)C[C@H](N(C)C)[C@H]2O)[C@](C)(O)C[C@@H](C)CN(C)[C@H](C)[C@@H](O)[C@]1(C)O | – | – | – | 5.62 µM (active) | 5.01 µM (active) | 5.62 µM (active) | – | – | 4.47 µM (active) | –
Oc1cccc(O)c1O | – | – | – | inactive | – | inactive | – | inactive | inactive | –
O=C(CCCN1CCC(C(=O)c2ccc(F)cc2)CC1)c1ccc(F)cc1 | inactive | inactive | inactive | inactive | – | inactive | – | inactive | inactive | –
COc1ccc(/C=N/NC(=O)c2ccncc2)c(C(=O)O)c1OC | – | inactive | inactive | inactive | inactive | inactive | inactive | inactive | inactive | inactive
COc1cc(NCCCC(C)N)c2ncccc2c1 (configuration not stated) | – | – | 8.49 µM (active) | 11.2 µM (active) | 7.08 µM (active) | 11.2 µM (active) | 4.47 µM (active) | 5.62 µM (active) | 11.2 µM (active) | 7.57 µM (active)
O=C(c1cc2ccccc2o1)N1CCN(Cc2ccccc2)CC1 | – | – | – | – | – | inactive | – | – | – | –
O=C(Nc1ccc(O)cc1)c1ccccc1O | inactive | inactive | inactive | – | inactive | inactive | – | inactive | inactive | –
CN1CCCC(CN2c3ccccc3Sc3ccccc32)C1 (configuration not stated) | inactive | – | – | 10 µM (active) | – | – | – | – | – | –
CCN(CC)CCOC(=O)c1cccnc1 | – | inactive | inactive | inactive | – | – | – | – | inactive | inactive
[O-][N+](=Nc1ccccc1)c1ccccc1 | inactive | inactive | inactive | inactive | inactive | inactive | inactive | inactive | inactive | –
CC(=O)c1ccc2c(c1)N(CCCN1CCN(CCO)CC1)c1ccccc1S2 | – | – | – | 10 µM (active) | 11.2 µM (active) | – | 11.2 µM (active) | – | 10 µM (active) | –
OCCOCCOCCO | – | – | 16.9 µM (active) | inactive | inactive | inactive | inactive | inactive | inactive | –
CCCCC[C@H](O)/C=C/[C@@H]1[C@H]2C/C(=C/CCCC(=O)O)O[C@H]2C[C@H]1O | inactive | inactive | inactive | inactive | inactive | inactive | inactive | inactive | inactive | –
OCc1ccccc1 | inactive | inactive | – | – | – | inactive | – | 10 µM (active) | inactive | –
